# According to PubChem BioAssay (NCATS):
# Records with an inconclusive call do not appear. A call without a number means that no potency is given here. Calls of active or inactive are those of the source. Unless noted, calls follow the shape of the dose curve; as a rule, active = well fitted curve in the direction sought with a large enough effect; inconclusive = small, poorly fitted or top-dose-only effect, or another doubt; inactive = no such curve, though single readings can be large; an effect the other way counts as inactive or inconclusive.
# Assays:
# [1] = target: Luciferin 4-monooxygenase (Photinus pyralis) (UniProt P08659); test: Biochemical firefly luciferase enzyme assay for NPC (AID 624030);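 also: purified P. pyralis luciferase at 10 nM with luciferin and ATP substrate; nearly all actives have a fitted effect of over 70% in size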; details: purified P. pyralis luciferase, luminescence, 5 min; series mostly up to 58.6 µM
# Summary of the method: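 Direct inhibition of firefly luciferase enzyme (10 nM final, 50 mM Tris Acetate) assessed by luminescence within 5 minutes. Percent activity scaled between DMSO and PTC124 positive control, with concentration-effect curves classified by fit quality and response.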
# [2] = S16 Schwann cell viability assay (CellTiter-Glo assay) (AID 624031); details: S16 rat Schwann cells viability, 24 h; series mostly up to 57.5 µM; also: nearly all actives have a fitted effect of over 70% in size; also: potency is read from the fitted curve at half-maximal effect
# Summary of the method: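 Following overnight culture in 10% FBS DMEM, parental S16 rat Schwann cells are dosed for 24 h at 37 °C. Viability is read as CellTiter-Glo luminescence and expressed as % activity relative to DMSO (0%) and no-cell wells.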
# [3] = S16 Schwann cell PMP22 intronic element firefly luciferase assay (AID 624032); details: S16 rat Schwann cells, PMP22 element FLuc, 24 h; series mostly up to 57.5 µM; also: nearly all actives have a fitted effect of over 30% in size; also: potency is read from the fitted curve at half-maximal effect
# Summary of the method: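 Luciferase reporter of PMP22 intronic-element expression in stably transfected S16 rat Schwann cells, read by ONE-Glo luminescence after 24 h compound exposure at 37 C. Activity scaled between DMSO (0%) and positive-control PTC124; concentration-effect curves quality-classified.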
# [4] = target: Cytochrome P450 3A4 (Homo sapiens) (UniProt P08684); test: qHTS Assay for Inhibitors and Substrates of Cytochrome P450 3A4 (AID 884); details: recombinant CYP3A4, Luciferin-PPXE luminescence; series mostly up to 57.1 µM; also: potency is read from the fitted curve at half-maximal effect; nearly all actives have a fitted effect of over 50% in size
# Summary of the method: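 20 nM human CYP3A4 with 25 uM Luciferin-PPXE (at KM) in 200 mM KPO4, preincubated 10 min with compound; NADPH regeneration started a 60 min RT reaction. Luciferin detected by luminescence, normalized to 57 uM ketoconazole as full inhibition.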
# [5] = Confirmation and Secondary Assay for Modulators of Hemoglobin Beta Chain Splicing at IVS2 654 locus (AID 910); details: HeLa EGFP-654 splicing reporter, GFP fluorescence, 48 h; series mostly up to 46.1 µM;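 also: HeLa cells stably carrying EGFP split by mutant beta-globin IVS2-654 intron; per-well total GFP intensity by laser scanning cytometry after 2-day treatment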
# Summary of the method: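 Readout: per-well total peak green fluorescence (488 nm ex, 500–520 nm em) from objects 5–250 µm, reflecting correct splicing of an EGFP-654 reporter. Compounds were applied for 2 days at 37 °C to overnight-plated HeLa EGFP-654 cells; controls were DMSO and 500 nM IVS2-654 PNA.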
# [6] = Confirmation and Secondary Assay for Modulators of Hemoglobin Beta Chain Splicing at IVS2 705 locus (AID 930); details: HeLa EGFP-705 splicing reporter, GFP fluorescence, 48 h; series mostly up to 46.1 µM;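 also: HeLa cells stably expressing the EGFP-705 splicing reporter; GFP fluorescence per well restored by corrected splicing of the IVS2-705 intron in EGFP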
# Summary of the method: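 HeLa IVS2-705 EGFP reporter cells, 500/well, compound 2 d at 37C; correct splicing yields fluorescent EGFP. Control: 500 nM antisense PNA. Read-out: total peak GFP intensity.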
# [7] = S16 Schwann cell PMP22 intronic element beta-lactamase assay (AID 624044; calls by dose curve; also: nearly all actives have a fitted effect of over 15% in size; also: potency is read from the fitted curve at half-maximal effect); details: S16 rat Schwann cells, PMP22 element beta-lactamase FRET, 24 h; ratio activity, negative = inhibition: at 38.3 µM (top of the series)
# Summary of the method: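 Rat S16 Schwann cells with beta-Lac driven by a PMP22 intronic element, compound-treated 24 h at 37 °C. LiveBLAzer FRET B/G read: 460 nm normalized to potassium clavulanate vs DMSO; 535 nm FRET as viability; concentration-effect curves classified.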
# [8] = system: W2; test: qHTS profiling for inhibitors of Plasmodium falciparum proliferation (AID 504749); also: nearly all actives have a fitted effect of over 60% in size; also: potency is read from the fitted curve at half-maximal effect; details: P. falciparum in erythrocytes, SYBR Green DNA, 72 h; series mostly up to 28.7 µM
# Summary of the method: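 Three-day growth assay of blood-stage parasites in erythrocytes (0.3% parasitemia, 2.5% hematocrit) at 37 C, 5% CO2, quantified by SYBR Green DNA staining after overnight detergent lysis.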
# [9] = target: Ubiquitin carboxyl-terminal hydrolase 1 (Homo sapiens) (UniProt O94782); test: Inhibitors of USP1/UAF1: Pilot qHTS (AID 504865); details: purified USP1/UAF1, Ub-rhodamine cleavage fluorescence; series mostly up to 114 µM;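 also: rhodamine fluorescence freed from ubiquitin-rhodamine substrate followed over time; top concentration of the series differs between compounds; nearly all actives have a fitted effect of over 35% in size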
# Summary of the method: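 Deubiquitinase activity followed as kinetic rhodamine fluorescence release from 150 nM Ub-Rho. 1 nM USP1/UAF1 with compound, after 15 min room-temperature preincubation, in HEPES pH 7.8 buffer containing TCEP, EDTA, BSA and Tween-20.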
# Luciferin 4-monooxygenase (Photinus pyralis), sequence (P08659 whole entry, looked up): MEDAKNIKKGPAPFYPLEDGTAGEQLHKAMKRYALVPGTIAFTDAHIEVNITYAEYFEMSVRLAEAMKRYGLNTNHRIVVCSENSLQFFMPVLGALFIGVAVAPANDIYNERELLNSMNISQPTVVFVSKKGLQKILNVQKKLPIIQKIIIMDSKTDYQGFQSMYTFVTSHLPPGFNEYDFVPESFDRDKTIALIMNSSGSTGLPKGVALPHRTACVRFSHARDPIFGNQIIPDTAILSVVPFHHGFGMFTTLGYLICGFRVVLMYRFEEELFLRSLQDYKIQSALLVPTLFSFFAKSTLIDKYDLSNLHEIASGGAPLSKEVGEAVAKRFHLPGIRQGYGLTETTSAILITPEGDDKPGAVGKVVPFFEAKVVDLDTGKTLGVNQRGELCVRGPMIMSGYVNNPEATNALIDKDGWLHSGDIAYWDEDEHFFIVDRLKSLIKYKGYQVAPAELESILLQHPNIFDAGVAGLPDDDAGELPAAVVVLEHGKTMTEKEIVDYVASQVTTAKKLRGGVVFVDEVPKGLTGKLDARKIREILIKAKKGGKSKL
# Ubiquitin carboxyl-terminal hydrolase 1 (Homo sapiens), sequence (O94782 whole entry, looked up): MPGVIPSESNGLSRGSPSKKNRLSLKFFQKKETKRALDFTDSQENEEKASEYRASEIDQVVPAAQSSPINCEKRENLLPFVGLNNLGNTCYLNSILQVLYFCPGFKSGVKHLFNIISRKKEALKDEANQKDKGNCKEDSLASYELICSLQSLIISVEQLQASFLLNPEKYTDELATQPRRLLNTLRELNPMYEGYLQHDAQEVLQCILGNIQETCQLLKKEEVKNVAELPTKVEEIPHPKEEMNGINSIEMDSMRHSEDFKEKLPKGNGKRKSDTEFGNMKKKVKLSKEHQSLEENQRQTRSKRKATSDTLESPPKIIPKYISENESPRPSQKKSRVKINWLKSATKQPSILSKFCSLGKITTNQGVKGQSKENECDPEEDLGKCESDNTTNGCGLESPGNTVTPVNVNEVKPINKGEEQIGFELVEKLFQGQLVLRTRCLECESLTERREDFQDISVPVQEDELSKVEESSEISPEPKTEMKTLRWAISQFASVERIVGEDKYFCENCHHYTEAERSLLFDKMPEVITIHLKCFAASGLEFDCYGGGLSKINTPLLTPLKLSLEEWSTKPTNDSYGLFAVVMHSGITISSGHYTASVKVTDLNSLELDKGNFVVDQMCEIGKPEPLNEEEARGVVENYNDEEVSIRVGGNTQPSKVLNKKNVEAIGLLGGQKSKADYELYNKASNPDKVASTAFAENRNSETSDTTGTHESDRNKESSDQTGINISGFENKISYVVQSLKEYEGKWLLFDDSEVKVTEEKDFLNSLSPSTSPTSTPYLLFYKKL
# Cytochrome P450 3A4 (Homo sapiens), sequence (P08684 whole entry, looked up): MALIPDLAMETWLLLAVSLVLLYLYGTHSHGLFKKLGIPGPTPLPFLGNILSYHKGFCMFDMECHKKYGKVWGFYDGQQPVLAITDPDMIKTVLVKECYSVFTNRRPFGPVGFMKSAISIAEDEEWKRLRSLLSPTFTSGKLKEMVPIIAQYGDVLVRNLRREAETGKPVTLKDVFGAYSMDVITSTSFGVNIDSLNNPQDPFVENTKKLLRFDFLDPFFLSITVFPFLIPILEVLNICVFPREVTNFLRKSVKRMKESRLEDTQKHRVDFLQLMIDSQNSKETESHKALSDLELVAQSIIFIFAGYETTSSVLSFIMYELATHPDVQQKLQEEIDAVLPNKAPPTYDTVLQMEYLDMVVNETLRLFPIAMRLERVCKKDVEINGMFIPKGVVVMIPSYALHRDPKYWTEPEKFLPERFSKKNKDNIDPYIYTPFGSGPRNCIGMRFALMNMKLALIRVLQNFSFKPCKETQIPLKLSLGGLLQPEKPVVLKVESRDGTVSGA
SMILES,Potency [1],Potency [2],Potency [3],Potency [4],Potency [5],Potency [6],Potency [7],Potency [8],Potency [9]
CCCCCOC(=O)Nc1nc(=O)n(C2O[C@H](C)[C@@H](O)[C@@H]2O)cc1F (some centres undefined),inactive,inactive,inactive,–,–,–,–,–,–
CCC(C(=O)C(C)C(O)C(C)CCc1ccc(C)c(O)c1C(=O)O)C1OC(CC)(C2CC[C@@](O)(CC)C(C)O2)CC1C (some centres undefined),inactive,inactive,1810 nM (active),20000 nM (active),inactive,inactive,6300 nM (active),675 nM (active),–
O=C(O)C(O)c1ccccc1 (centres undefined),inactive,inactive,inactive,–,–,–,inactive,inactive,inactive
Cc1onc(-c2c(F)cccc2Cl)c1C(=O)NC1C(=O)N2C1SC(C)(C)C2C(=O)O (centres undefined),inactive,inactive,inactive,–,–,–,inactive,inactive,inactive
NC(=O)OC[C@@H]1[C@H](NC(=O)/C(=N/OCC(=O)O)c2csc(N)n2)C(=O)N1S(=O)(=O)O,inactive,inactive,inactive,–,–,–,inactive,–,inactive
CC(C)C(=O)OCC(=O)[C@@]12OC(C3CCCCC3)O[C@@H]1CC1C3CCC4=CC(=O)C=C[C@]4(C)C3[C@@H](O)C[C@@]12C (some centres undefined),inactive,–,–,–,–,–,inactive,239 nM (active),–
C/C(=C(/CCO)SS/C(CCO)=C(\C)N(C=O)Cc1cnc(C)nc1N)N(C=O)Cc1cnc(C)nc1N,inactive,inactive,inactive,–,–,–,inactive,inactive,inactive
CC[C@@]1(O)CC2CN(CCc3c([nH]c4ccccc34)[C@](C(=O)OC)(c3cc4c(cc3OC)N(C)C3[C@@](O)(C(=O)OC)C(OC(C)=O)[C@]5(CC)C=CCN6CC[C@@]43C65)C2)C1 (some centres undefined),–,inactive,510 nM (active),–,inactive,inactive,562 nM (active),953 nM (active),–
CC1(C)CC1C(=O)N/C(=C/CCCCSCC(N)C(=O)O)C(=O)O (centres undefined),inactive,inactive,inactive,–,–,–,–,inactive,inactive
CC[C@H](C)[C@H]1O[C@]2(CC[C@@H]1C)C[C@@H]1C[C@@H](C/C=C(\C)[C@H](O[C@@H]3C[C@H](OC)[C@H](O[C@@H]4C[C@H](OC)[C@@H](O)[C@H](C)O4)[C@H](C)O3)[C@@H](C)/C=C/C=C3\CO[C@@H]4[C@H](O)C(C)=C[C@@H](C(=O)O1)[C@]34O)O2,inactive,12800 nM (active),9070 nM (active),–,–,–,–,1690 nM (active),–
Cc1ccc(/C=C2/C(=O)C3(C)CCC2C3(C)C)cc1 (centres undefined),–,inactive,inactive,–,–,–,–,–,inactive
CNC1C(O)C(OC2C(NC(=O)C(O)CN)CC(N)C(OC3OC(CN)C(O)C(O)C3O)C2O)OCC1(C)O (centres undefined),inactive,–,inactive,–,–,–,–,inactive,inactive
